About 83,000 compounds went through this panel and 20% of them were active in at least one assay; those are over-represented in the sample as a whole.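 Interpretation: 100, growth as untreated; towards 0, rising growth inhibition; 0, no net growth; 0 to -100, cell death. Compounds scoring below 10 were considered active.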 Calls of active or inactive are those of the source.
system: SK-MEL-28 melanoma; experiment: NCI-60 one-dose screen, 48 h (100 = growth as untreated, 0 = no growth, -100 = all killed); conditions: 10 µM unless noted

Row | SMILES | growth
1 | Nc1c(Br)cc2c(c1Br)Cc1cc([N+](=O)[O-])ccc1-2 | 113% (inactive)
2 | CCCN(CCSSCCNc1nc(N(C)O)nc(N(C)O)n1)c1nc(N(C)O)nc(N(C)O)n1 | 67.1% (inactive)
3 | COC(=O)c1sccc1-c1cc(O)c(C(=O)Nc2ccccc2)s1 | 110% (inactive)
4 | N#Cc1c(-c2ccc(Cl)cc2)nc(NN=Cc2ccc[nH]2)nc1N1CCOCC1 | 90.8% (inactive)
5 | Clc1ccc(-c2nc(C(Cl)Cl)nc3cc(-c4ccccc4)nn23)cc1 | 47.9% (inactive)
6 | C/C(=N\Nc1ccccc1)c1ccc(NC2=CC(=O)c3ccccc3C2=O)cc1 | 65.9% (inactive)
7 | COc1ccc(/C=C(/C(=O)N2CCNCC2)c2cc(OC)c(OC)c(OC)c2)cc1O | 55.5% (inactive)
8 | CCN(CC)CCCC(Cc1ccccc1)Nc1c2ccc(Cl)cc2nc2ccc(OC)cc12 (stereo unspecified) | -79.3% (active)
9 | Fc1ccc2[nH]cc(-c3nc(-c4c[nH]c5c(Cl)nccc45)cs3)c2c1 | 43.9% (inactive)
10 | Fc1ccc(/C=C/[C@@H]2C[C@@H](F)CCO2)cc1 | 92.9% (inactive)
11 | Cc1ccccc1N1CCN(C(=S)c2ccccc2)CC1 | 109% (inactive)
12 | N#Cc1ccc(/C=C/c2cn(-c3ccccc3)nc2-c2cccc([N+](=O)[O-])c2)cc1 | 66.3% (inactive)
13 | Cc1[nH]c(C(=O)Nc2ccccc2OC2CCN(CCN3CCOCC3)CC2)c(Cl)c1Cl | 104% (inactive)
14 | COc1ccc(C(O)c2cc3c(N)c(C(=O)Nc4cccc5ccccc45)sc3nc2C)cc1 (stereo unspecified) | 57.6% (inactive)
15 | Cc1ccc(C(=O)c2ccc(CC(=O)N/N=C/c3cccc(O)c3O)n2C)cc1 | 80% (inactive)
16 | CCC(C)(C)c1ccc(Nc2ccc(Nc3ccc(C(C)(C)CC)cc3)cc2)cc1 | 105% (inactive)
17 | O=C(Nc1ccc(Nc2ccncc2)cc1)c1ccc(Nc2ccnc3ccc([N+](=O)[O-])cc23)cc1 | 109% (inactive)
18 | CCCCNC(=O)c1ccc2c(c1)nc(-c1ccccc1)n2C1CCCCC1 | 106% (inactive)
19 | Cc1ccc(NC(=O)c2cc3ccccc3cc2O)c(C)c1 | 81.9% (inactive)
20 | CCOC(=O)C(CCN(C)C)c1ccccc1 (stereo unspecified) | 97.8% (inactive)
21 | CC(O)Cc1c[nH]c(=O)[nH]c1=O (stereo unspecified) | 122% (inactive)
22 | COCCn1cc(-c2nc(-c3c[nH]c4ncccc34)cs2)c2ccccc21 | 89.4% (inactive)
23 | CC1SC(c2ccccc2O)N(NC(=O)CCC(=O)c2nc3ncccc3[nH]2)C1=O (stereo unspecified) | 113% (inactive)
24 | COC12C=C/C(=C(/C(=O)OCCSc3ccnn3C)C(=O)CCCCCCCCC3(OC)C=C/C(=C(/C(=O)OCCSc4ccnn4C)C(=O)CCCCCCCC1)O3)O2 | -9.65% (active)
25 | COC1C(O)CC(OC2CC(OC3CC(O[C@@H]4C(=O)c5c(cc6cc(OC7CC(OC8CC(O)C(O)C(C)O8)C(O)C(C)O7)c(C)c(O)c6c5O)CC4[C@H](OC)[C@@H](O)C(C)=O)OC(C)C3O)OC(C)C2O)OC1C (stereo partly specified) | -13.9% (active)
26 | CNC(=O)c1cc(Oc2ccc3c(c2)sc2nc(-c4ccc(NC(=O)[C@@H](NC(=O)OC)C(C)C)cc4)cn23)ccn1 | 75.7% (inactive)

system: SK-MEL-2 melanoma; experiment: as above; conditions: 10 µM unless noted

Row | SMILES | growth
27 | COc1ccc(C=Nc2c(C(=O)Nc3cccc(Cl)c3C)sc3nc(C)c(C(=O)/C=C/c4ccc(OC)cc4)cc23)cc1 | 42.2% (inactive)
28 | CCOC(=O)CNC1=C(Cl)C(=O)N(Cc2ccc(Cl)cc2)C1=O | 101% (inactive)
29 | COc1ccc(/C=C(\C(=O)NCc2cccnc2)S(=O)(=O)c2ccccc2)cc1OC | 54.6% (inactive)
30 | COc1cc2c(c(OC)c1OC)CCC(c1cccc(C(=O)Nc3ccc(Br)cc3)c1)O2 (stereo unspecified) | 46.4% (inactive)
31 | Nc1cc(-c2ccc(Cl)cc2)nn1-c1nnc(/C=C/c2ccco2)c(=O)[nH]1 | 87.9% (inactive)
32 | N#C/C(=C\c1ccc(-c2cccc(Cl)c2)o1)C(=O)Nc1ncc(Cc2ccc(Cl)cc2)s1 | 97.2% (inactive)
33 | CCOC(=O)c1c(C)nc2c(c1N)C(=O)C(=O)N2Cc1ccc(OC)cc1 | 113% (inactive)
34 | c1csc(-c2cn3nc(-c4c[nH]c5ccccc45)sc3n2)c1 | 37.2% (inactive)
35 | FC(F)(F)c1[nH]ncc1-c1nc2ccc3[nH]ncc3c2c2c1CCCC2 | -18.4% (active)
36 | COc1cc(-c2nccc3[nH]c(-c4cccc5[nH]ccc45)nc23)cc(OC)c1OC | 35.8% (inactive)
37 | COc1ccc2[nH]cc(-c3nonc3-c3c[nH]c4ccc(Br)cc34)c2c1 | 73.1% (inactive)
38 | CC(=O)c1c(Nc2cccc(F)c2)[nH]c2c(Cl)cc(Cl)c(Cl)c2c1=O | -37.5% (active)
39 | CCOC(=O)NC(=S)n1oc(=O)c2ccccc21 | 110% (inactive)
40 | O=S(Nc1ccccc1)c1ccc(Cl)cc1 (stereo unspecified) | 95.2% (inactive)
41 | Nc1c(Br)cc2c(c1Br)Cc1cc([N+](=O)[O-])ccc1-2 | 109% (inactive)
42 | CCCN(CCSSCCNc1nc(N(C)O)nc(N(C)O)n1)c1nc(N(C)O)nc(N(C)O)n1 | 69.8% (inactive)
43 | COC(=O)c1sccc1-c1cc(O)c(C(=O)Nc2ccccc2)s1 | 104% (inactive)
44 | N#Cc1c(-c2ccc(Cl)cc2)nc(NN=Cc2ccc[nH]2)nc1N1CCOCC1 | 98.8% (inactive)
45 | Clc1ccc(-c2nc(C(Cl)Cl)nc3cc(-c4ccccc4)nn23)cc1 | 84.5% (inactive)
46 | C/C(=N\Nc1ccccc1)c1ccc(NC2=CC(=O)c3ccccc3C2=O)cc1 | 55.6% (inactive)

Row | SMILES | growth
47 | COc1ccc(/C=C(/C(=O)N2CCNCC2)c2cc(OC)c(OC)c(OC)c2)cc1O | 10.8% (inactive)
48 | CCN(CC)CCCC(Cc1ccccc1)Nc1c2ccc(Cl)cc2nc2ccc(OC)cc12 (stereo unspecified) | 7.91% (active)
49 | Fc1ccc2[nH]cc(-c3nc(-c4c[nH]c5c(Cl)nccc45)cs3)c2c1 | 73.4% (inactive)
50 | Fc1ccc(/C=C/[C@@H]2C[C@@H](F)CCO2)cc1 | 110% (inactive)
51 | Cc1ccccc1N1CCN(C(=S)c2ccccc2)CC1 | 85% (inactive)
52 | N#Cc1ccc(/C=C/c2cn(-c3ccccc3)nc2-c2cccc([N+](=O)[O-])c2)cc1 | 76.3% (inactive)
53 | Cc1[nH]c(C(=O)Nc2ccccc2OC2CCN(CCN3CCOCC3)CC2)c(Cl)c1Cl | 101% (inactive)
54 | COc1ccc(C(O)c2cc3c(N)c(C(=O)Nc4cccc5ccccc45)sc3nc2C)cc1 (stereo unspecified) | 35.8% (inactive)
55 | Cc1ccc(C(=O)c2ccc(CC(=O)N/N=C/c3cccc(O)c3O)n2C)cc1 | 95.3% (inactive)
56 | CCC(C)(C)c1ccc(Nc2ccc(Nc3ccc(C(C)(C)CC)cc3)cc2)cc1 | 95.9% (inactive)
57 | O=C(Nc1ccc(Nc2ccncc2)cc1)c1ccc(Nc2ccnc3ccc([N+](=O)[O-])cc23)cc1 | 111% (inactive)
58 | CCCCNC(=O)c1ccc2c(c1)nc(-c1ccccc1)n2C1CCCCC1 | 101% (inactive)
59 | Cc1ccc(NC(=O)c2cc3ccccc3cc2O)c(C)c1 | 91.8% (inactive)
60 | CCOC(=O)C(CCN(C)C)c1ccccc1 (stereo unspecified) | 101% (inactive)
61 | CC(O)Cc1c[nH]c(=O)[nH]c1=O (stereo unspecified) | 115% (inactive)
62 | COCCn1cc(-c2nc(-c3c[nH]c4ncccc34)cs2)c2ccccc21 | 77.5% (inactive)
63 | CC1SC(c2ccccc2O)N(NC(=O)CCC(=O)c2nc3ncccc3[nH]2)C1=O (stereo unspecified) | 95.8% (inactive)
64 | COC12C=C/C(=C(/C(=O)OCCSc3ccnn3C)C(=O)CCCCCCCCC3(OC)C=C/C(=C(/C(=O)OCCSc4ccnn4C)C(=O)CCCCCCCC1)O3)O2 | 12.3% (inactive)
65 | COC1C(O)CC(OC2CC(OC3CC(O[C@@H]4C(=O)c5c(cc6cc(OC7CC(OC8CC(O)C(O)C(C)O8)C(O)C(C)O7)c(C)c(O)c6c5O)CC4[C@H](OC)[C@@H](O)C(C)=O)OC(C)C3O)OC(C)C2O)OC1C (stereo partly specified) | -37.7% (active)
66 | CNC(=O)c1cc(Oc2ccc3c(c2)sc2nc(-c4ccc(NC(=O)[C@@H](NC(=O)OC)C(C)C)cc4)cn23)ccn1 | 59.6% (inactive)

From PubChem BioAssay (NCI)
